Measured values from PubChem BioAssay AID624255 (Broad Institute, 2012).
About 4,600 (6%) of roughly 77,000 compounds were called active. Inconclusive results (about 1%) are left out.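 Rule for the calls: active = mean inhibition above about 93%, with at least 55% of replicates each passing it (limit read from the data, passing the limit was not always enough); inconclusive = only one of those two conditions holds; inactive = neither condition holds.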 Only a selection was taken, and actives are over-represented in it overall.

Assay: T. cruzi intracellular proliferation inhibitors, primary screen, cell-based, beta-gal Tulahuen parasites, NIH3T3 host, luminescence (AID 624255)
Conditions: T. cruzi beta-gal in NIH3T3, GalScreen luminescence, 90 h; at 8.34 µM; stronger effect = higher value

SMILES	inhibition
COCCNC[C@@H]1[C@H](c2ccccc2)[C@H](CO)N1c1nc(C)c(C)s1	100% (active)
O=C(Cc1ccccc1)N1CC[C@H]2[C@H](CO)Nc3ccc(-c4ccccc4F)cc3[C@H]21	111% (active)
CCCC#Cc1ccc([C@H]2[C@H]3CN(Cc4cncnc4)CCCCN3[C@H]2CO)cc1	63.2% (inactive)
C/C=C/c1ccc2c(c1)O[C@@H](CN(C)C(=O)c1ccccn1)[C@H](C)CN([C@@H](C)CO)S2(=O)=O	11.4% (inactive)
Cc1noc(C)c1S(=O)(=O)N(C)C[C@H]1Oc2ccc(N(C)C)cc2CC(=O)N([C@H](C)CO)C[C@@H]1C	97.3% (active)
COc1cccc(-c2cnc3c(c2)C(=O)N([C@H](C)CO)C[C@H](C)[C@H](CN(C)S(=O)(=O)c2cccc(F)c2)O3)c1	62.3% (inactive)
COC(=O)C[C@@H]1C[C@H]2c3cc(NC(=O)Nc4ccc(F)cc4)ccc3O[C@H]2[C@@H](CO)O1	-1.42% (inactive)
Cc1ccc(S(=O)(=O)Nc2ccc3c(c2)C(=O)N([C@@H](C)CO)C[C@@H](C)[C@H](CN(C)Cc2ccc(C(F)(F)F)cc2)O3)cc1	42.1% (inactive)
O=C(c1cccc(F)c1)N1CCCCN2[C@H](CO)[C@H](c3ccc(-c4ccncc4)cc3)[C@H]2C1	99.9% (active)
COc1ccc(CN(C)C[C@@H]2Oc3ccc(NS(=O)(=O)c4ccc(OC)cc4)cc3C(=O)N([C@H](C)CO)C[C@H]2C)cc1	0.955% (inactive)
COc1ccc(S(=O)(=O)Nc2ccc3c(c2)CC(=O)N([C@@H](C)CO)C[C@@H](C)[C@H](CN(C)S(=O)(=O)c2ccccc2)O3)cc1	0.553% (inactive)
C[C@@H]1CCCCO[C@@H](CN(C)C(=O)Nc2ccc(C(F)(F)F)cc2)[C@H](C)CN([C@H](C)CO)C(=O)c2cc(NC(=O)c3ccccc3)ccc2O1	94.9% (inactive)
OC[C@@H]1[C@H](c2ccc(C#Cc3ccccc3)cc2)[C@@H]2CN(Cc3cncnc3)CCCCN12	112% (active)
OC[C@H]1[C@H](c2ccc(-c3ccccc3F)cc2)[C@H]2CN(Cc3cncnc3)CCCCN21	69.5% (inactive)
C[C@@H]1CN([C@H](C)CO)C(=O)CCCn2nncc2CO[C@@H]1CN(C)Cc1ccc(C(=O)Nc2ccccc2N)cc1	103% (active)
O=C(C[C@@H]1C[C@@H]2c3cc(NC(=O)NC4CCCC4)ccc3O[C@@H]2[C@@H](CO)O1)NCc1ccccc1	52.2% (inactive)
CC=Cc1ccc2n(c1=O)C[C@H]1[C@H](CO)[C@@H](C(=O)NCC3CC3)N(Cc3nccs3)[C@@H]21 (mixture of isomers)	-71.1% (inactive)
COc1ccccc1S(=O)(=O)N1CC[C@@H]2[C@H]1c1cc(-c3ccccc3)ccc1N[C@@H]2CO	71.9% (inactive)
CN(C)C(=O)C[C@@H]1C[C@@H]2c3cc(NC(=O)c4ccc5c(c4)OCO5)ccc3O[C@@H]2[C@H](CO)O1	-59.5% (inactive)
CCCNC(=O)N1[C@@H]2c3ccc(-c4ccccc4OC)c(=O)n3C[C@H]1[C@H](CO)[C@H]2C(=O)N(C)C	1.54% (inactive)
C/C=C/c1ccc2c(c1)O[C@H](CN(C)C(=O)Nc1ccccc1)[C@H](C)CN([C@@H](C)CO)S2(=O)=O	45.2% (inactive)
C[C@H]1CN([C@@H](C)CO)C(=O)Cc2cc(NC(=O)Cc3cn(C)c4ccccc34)ccc2O[C@@H]1CN(C)Cc1ccc(C(F)(F)F)cc1	103% (active)
C[C@@H]1CCCCO[C@@H](CN(C)C(=O)NC2CCCCC2)[C@H](C)CN([C@@H](C)CO)C(=O)c2cc(NC(=O)Nc3ccc(F)cc3)ccc2O1	54.3% (inactive)
